In PubChem BioAssay AID648 (SRMLSC, 2007):
The whole screen tested about 86,000 compounds, of which about 920 (1.1%) were called active. This is one part of a sample in which actives are shown more often than they occur.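 How the source made its calls: active means viability at or below 30%; inactive means viability above 30%.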

assay: endothelial cell growth inhibition – HUVEC, 384-well, primary screen (AID 648); details: HUVEC proliferation, CellTiter-Glo luminescence, 72 h; hits give low values; screened at 10 µM (by protocol);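 further: 100% = median luminescence of DMSO-only cell control wells on each plate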

| Structure (SMILES) | viability |
| --- | --- |
| COc1ccc(CCNC(=O)CN(c2ccccc2)S(C)(=O)=O)cc1OC | 94.6% (inactive) |
| COc1ccc(-n2nnnc2SCc2nc(N)nc(N3CCOCC3)n2)cc1 | 96.3% (inactive) |
| O=C(c1cccc(C(=O)N2CCN(c3ccc(F)cc3)CC2)c1)N1CCN(c2ccc(F)cc2)CC1 | 92.2% (inactive) |
| C=C(C)COc1ccc(-c2n[nH]c(C)c2-c2ccccc2)c(O)c1 | 54% (inactive) |
| COC(=O)c1ccccc1NC(=O)Cc1ccccc1OC | 91.1% (inactive) |
| Cc1[nH]n(-c2cccc(Cl)c2)c(=O)c1-c1ccc(Cl)cc1 | 63.2% (inactive) |
| COc1cc(CC(=O)NCc2cccs2)cc(OC)c1OC | 98.3% (inactive) |
| COc1ccc(Nc2ncc(C(=O)N3CCN(c4ccccc4OC)CC3)c3ccccc23)cc1 | 62.2% (inactive) |
| c1ccc(-c2nc(NCc3ccco3)c3ccccc3n2)cc1 | 85.5% (inactive) |
| Nc1c(C(=O)NCc2ccccc2)sc2nc3c(cc12)C(=O)CCC3 | 84.8% (inactive) |
| CCn1nc(C)c(NC(=O)/C=C/c2ccc(OC)c(COc3ccc(Br)cc3)c2)c1C | 10.6% (active) |
| Cc1cc(NC(=O)CCC(=O)N(CC(=O)NCC2CCCO2)c2ccccc2C)no1 (stereo not drawn) | 105% (inactive) |
| COC(=O)C(C(=O)Nc1cccc(C)n1)C1CCCCCC1 (stereo not drawn) | 88.7% (inactive) |
| Cc1c(C=O)c2ccccn2c1C(=O)c1ccncc1 | 97% (inactive) |
| CCC1(CC)Cc2ccccc2-c2nc3ccccc3c(=O)n21 | 102% (inactive) |
| O=c1c2ccccc2nc(N/N=C/c2ccccc2)n1O | 101% (inactive) |
| COc1cccc(NC(=O)Cc2ccc(C)cc2)c1 | 95.9% (inactive) |
| C=C(C)CSc1nnc(-c2ccc(C)cc2)n1N | 93.8% (inactive) |
| Cc1cccc(C)c1N1CCN(S(=O)(=O)N2CCOCC2)CC1 | 108% (inactive) |
| O=C(CCN1c2ccccc2Sc2ccccc21)Nc1ccccc1 | 84.5% (inactive) |
| CCn1nnnc1SCC(=O)c1ccc(C)cc1C | 92.1% (inactive) |
| Cc1ccc(-c2csc(SCC(=O)Nc3cc(C)on3)n2)cc1 | 100% (inactive) |
| N=c1c2c(-c3ccccc3)c(-c3ccccc3)n(Cc3ccccc3)c2ncn1CCCO | 1.91% (active) |
| Cc1nc(Nc2ccc3c(c2)OCCO3)c2nnn(Cc3ccccc3Cl)c2n1 | 29.5% (active) |
| CCOC(=O)c1cnc(SCC(=O)Nc2cccc(OC)c2)nc1N | 93.3% (inactive) |

| Structure (SMILES) | viability |
| --- | --- |
| O=C(NC1CCCCC1)c1ccc(CNc2c(N3CCOCC3)c(=O)c2=O)cc1 | 105% (inactive) |
| C=CCn1c(N)c(S(=O)(=O)c2cccs2)c2nc3ccccc3nc21 | 107% (inactive) |
| Cc1nc2nc(COc3ccccc3)[nH]n2c(=O)c1C | 88.1% (inactive) |
| CC(C)c1cc(C(=O)O)n[nH]1 | 90.3% (inactive) |
| O=C(O)CCN=C1CCc2ccccc2N1 | 95.7% (inactive) |
| CCOC(=O)c1ccc(N2C(=O)CC(N(C)Cc3ccccc3)C2=O)cc1 (stereo not drawn) | 92.5% (inactive) |
| O=C(O)CCC(=O)NCc1ccc2[nH]c3c(c2c1)CCCC3 | 98.8% (inactive) |
| CN(Cc1ccccc1)C(=O)COc1ccccc1 | 98.7% (inactive) |
| COc1ccccc1C(=O)N1CC2(C)CC1CC(C)(C)C2 (stereo not drawn) | 94% (inactive) |
| CCN1CCc2c(C#N)c(NCc3ccccc3)nc(NCCO)c2C1 | 79.7% (inactive) |
| Fc1ccccc1/C=C1\CCCC2=C1Nc1ncnn1C2c1ccccc1F (stereo not drawn) | 13% (active) |
| O=[n+]1c2c(n([O-])c3cc(Br)ccc31)CCC2 | 94.2% (inactive) |
| CC(=O)c1cccc(NC(=O)Nc2ccc(C)cc2)c1 | 90% (inactive) |
| CCNS(=O)(=O)c1ccc(NC(=O)Nc2cccc(C(F)(F)F)c2)cc1 | 29.7% (active) |
| COc1ccc(-c2cc(C(F)(F)F)nc(S(C)(=O)=O)n2)cc1OC | 13.2% (active) |
| Cc1nc(SCC(=O)Nc2cc(C)on2)c2c3c(sc2n1)CCCC3 | 75.7% (inactive) |
| COc1cccc(NC(=O)CN(C)S(=O)(=O)c2ccc(C)cc2)c1 | 97.5% (inactive) |
| Cc1nc2c(-c3ccccc3)c(C)[nH]n2c(=O)c1Cl | 12% (active) |
| COc1ccc(NC(=O)/C(Cl)=C(/Cl)S(=O)Cc2ccc(C)cc2)cn1 (stereo not drawn) | 1.52% (active) |
| Cc1[nH][nH]c(=O)c1N=Nc1ccccc1 | 109% (inactive) |
| O=C(COc1cc(Cl)c(Cl)cc1Cl)NC(=O)NC1CCCC1 | 88.8% (inactive) |
| O=C(Nc1ccccc1)c1ccc2c(c1)OCO2 | 94% (inactive) |
| CCn1c(/C=C/c2ccc([N+](=O)[O-])o2)nc2ccccc2c1=O | 4.01% (active) |
| Cc1noc(/C=C/c2ccco2)c1S(=O)(=O)N1CCC(C(=O)N2CCc3ccccc32)CC1 | 93.3% (inactive) |
| CCOC(=O)c1cnc(SCc2nc(N)nc(Nc3ccc(OC)cc3)n2)nc1N | 111% (inactive) |

| Structure (SMILES) | viability |
| --- | --- |
| Cn1c(N)c(C(=O)COC(=O)C23CC4CC(CC(C4)C2)C3)c(=O)n(C)c1=O | 99.2% (inactive) |
| CN=C1SC(CC(=O)Nc2ccc(C(=O)O)cc2)C(=O)N1C (stereo not drawn) | 88% (inactive) |
| COC(=O)c1ccc(CSc2nnc(NC(C)C)s2)cc1 | 96.9% (inactive) |
| COc1ccc(/C=C/C(=O)Nc2c(C)nn(C)c2C)cc1COc1ccc(Br)cc1 | 46.5% (inactive) |
| COc1ccccc1/C=C/C1=NC(=C\N(C)C)/C(=O)O1 | 90.8% (inactive) |
| CCCc1nc(NCc2ccc3c(c2)OCO3)c2nnn(Cc3ccccc3Cl)c2n1 | 73.6% (inactive) |
| CC(C)NC(=O)C(=O)NCCN1CCN(S(=O)(=O)c2ccc(Cl)cc2)CC1 | 114% (inactive) |
| CN1CCN(CC(=O)Nc2sc3c(c2C#N)CCC(C(C)(C)C)C3)CC1 (stereo not drawn) | 2.13% (active) |
| CCSc1nnc(NC(=O)Cc2ccccc2OC)s1 | 93.5% (inactive) |
| CCCCc1nnc(NC(=O)CS(=O)(=O)Cc2ccccc2)s1 | 107% (inactive) |
| Cc1ccc(C)c(NC2=NCC(=O)N2c2ccc3c(c2)OCCO3)c1 | 103% (inactive) |
| N#CCSc1nc2c(c(=O)n1Cc1ccccc1)C1(CCCC1)Cc1ccccc1-2 | 101% (inactive) |
| Cc1ccc(C(=O)NCC2CCCO2)o1 (stereo not drawn) | 106% (inactive) |
| FC(F)(F)c1nnc2ccc(N3CCN(c4ccccc4)CC3)nn12 | 85.4% (inactive) |
| CCC1(C)Cc2c(sc3nc4n(c(=O)c23)CCCS4)CO1 (stereo not drawn) | 101% (inactive) |
| Cc1nnc(SCC(=O)N2CCN(c3ccccc3)CC2)n1-c1ccccc1 | 93.5% (inactive) |
| c1ccc2c(c1)C(=NC1CCCCC1)NC2=NC1CCCCC1 | 26.7% (active) |
| C1=C(CCNc2ncnc3c2cnn3-c2ccccc2)CCCC1 | 94.9% (inactive) |
| O=S(=O)(NCC1OCCc2ccccc21)c1ccccc1 (stereo not drawn) | 104% (inactive) |
| CCN(CC)C(=O)CSc1ncnc2c1cnn2-c1ccccc1 | 123% (inactive) |
| COc1ccc(-c2cc(C)nc3nc(N)nn23)cc1 | 86.4% (inactive) |
| O=C(NCCN1CCOCC1)c1c(F)c(F)c(F)c(F)c1F | 94.7% (inactive) |
| O=C(NCCC1=CCCCC1)C1CCN(Cc2cnn(-c3ccccc3)c2-n2cccc2)CC1 | 28.4% (active) |
| Cc1cc(-n2nc(C)cc2C)n2nc(C)c(-c3ccccc3)c2n1 | 106% (inactive) |
| COC(=O)c1ccccc1Oc1c(F)c(F)nc(N2CCOCC2)c1F | 95.4% (inactive) |

| Structure (SMILES) | viability |
| --- | --- |
| CCNC(=O)NC(=O)C(C)OC(=O)c1cc(S(=O)(=O)N2CCCCCC2)ccc1OC (stereo not drawn) | 79.6% (inactive) |
| COc1cc2c(cc1OC)C(C(C)C)=NC(C)(C)C2 | 90.5% (inactive) |
| CC(C)CC[n+]1ccn(C2=C([O-])c3ccccc3C(=O)/C2=N\S(=O)(=O)c2ccccc2)c1 | 20.6% (active) |
| Cc1cccc(NC(=O)N(Cc2cc3cc(C)cc(C)c3[nH]c2=O)CC2COCCO2)c1 (stereo not drawn) | 77.6% (inactive) |
| CCCCCCNC(=O)CSc1nccn1Cc1ccccc1 | 80.6% (inactive) |
| COc1ccc(-c2nnc(SCC(=O)c3ccco3)n2-c2ccccc2)cc1 | 92.6% (inactive) |
| COc1ccc(-c2nnco2)cc1OC | 102% (inactive) |
| Cc1cc(C)cc(NC(=O)c2cccc(NC(=O)C3C4CC5OC(=O)C3C5C4)c2)c1 (stereo not drawn) | 92.7% (inactive) |
| CC(C)(O)C(=O)NN(C(=O)c1ccccc1)c1cccc(Br)c1 | 109% (inactive) |
| COc1ccc(-c2n[nH]c(C)c2-c2ccc(OC)c(OC)c2)c(O)c1 | 48.7% (inactive) |
| Cc1ccc(/C=N/NC(=O)C2=NNC(c3ccccc3)(c3ccccc3)C2)c(O)c1 | 25.4% (active) |
| COC(=O)c1[nH]c2ccc(Br)cc2c1NC(=O)Oc1ccccc1 | 86.1% (inactive) |
| CCn1c(COc2ccc(OC)cc2)nnc1SCC(=O)Nc1cc(OC)ccc1OC | 98% (inactive) |
| CCc1nnc(NC(=O)CSc2nc3ccccc3c(=O)n2CCCOC)s1 | 90.7% (inactive) |
| Cc1ccc(S(=O)(=O)/N=C(\CN2CCOCC2)N2CCOCC2)cc1 | 89.5% (inactive) |
| OC(CN=c1sc2ccccc2n1CC(O)COc1ccccc1)COc1ccccc1 (stereo not drawn) | 28.9% (active) |
| CCCCCN1CC(O)=C(c2nc(-c3ccc(Cl)cc3)cs2)C1=N | 102% (inactive) |
| COn1c(=O)c(=O)n(OC)c2ccccc21 | 105% (inactive) |
| C=CCn1c(N)c(C(=O)OCC(C)C)c2nc3ccccc3nc21 | 66.4% (inactive) |
| CCc1c(-c2ccccc2)nc(N)c(C#N)c1-c1cccs1 | 102% (inactive) |
| OC(COc1ccc2c(c1)CCC2)CN1CCN(c2cccc(Cl)c2)CC1 (stereo not drawn) | 83.9% (inactive) |
| Cc1ccc(-c2noc(CC(c3ccccc3)c3ccccc3)n2)cc1 | 135% (inactive) |
| Cc1ccc(NC(=O)CCN2CCc3ccccc3C2)cc1 | 103% (inactive) |
